# Pf growth 48h: P. falciparum growth inhibition at 48 hours (one generation); P. falciparum luciferase growth in erythrocytes, 48 h; Potency, µM (highest dose often 28.7 µM), inactives show at the top dose activity change, negative = inhibition, hits mostly inhibitors; actives 5.9% (n = 310,000); note: potency is the fitted concentration of half-maximal effect; % is set by controls: 0 for no effect and ±100 for the full control effect
#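 First compound was added to culture medium, then infected red cells at 0.1% parasitemia and 2% hematocrit (final). After incubation at 37 C under 5% CO2, luciferase detection reagent was dispensed and light output recorded.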
# CHX counter: affects cycloheximide protein synthesis inhibition readout, counter-screen. cell reporter, cycloheximide protein synthesis inhibition counterscreen. max response, %. actives 12% (n = 300,000). AID 2314; in the data active = max response mostly above about 13%, no sharp cut-off; inactive = mostly below about 14%; note: read at 38.3 µM for the half of the compounds with a filed dose; 0% is about no effect
# Shiga inhibitor: Shiga toxin inhibition; Vero cells, Shiga toxin protein synthesis inhibition reporter; inhibition, % at 38.7 µM; actives 9.2% (n = 290,000); AID 2315; in the data active = inhibition mostly above about 28%, no sharp cut-off; inactive = mostly below about 43%; note: 0% is about no effect
# Pf growth 96h: inhibits malaria parasite growth, 96 h; P. falciparum luciferase reporter growth, 96 h; actives 6.9% (n = 320,000); Potency, µM (top dose mostly 28.7 µM), for the others: at the highest dose activity change, negative = inhibition, hits mostly inhibitors; note: potency is the fitted concentration of half-maximal effect; % is set by controls: 0 for no effect and ±100 for the full control effect
#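 Compounds incubated with erythrocytes infected by luciferase-expressing P. falciparum (2% hematocrit, 0.05% parasitemia final) for 96 hours, 37 C in 5% CO2. Growth inhibition scored as decreased luciferase luminescence.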
# The depositor's hits bear a star; ? = inconclusive; nt = not tested or not shown; ! = a repeat was not active. This is a sample that favours compounds with a hit; in the whole collection about 21% have one here. Unless noted, calls come from the whole dose curve; as a rule, active = well fitted inhibition curve with a large enough effect; inconclusive = small, poorly fitted or top-dose-only effect, or another doubt; inactive = no such curve, though single readings can be large or run the other way.
SMILES,Pf growth 48h,CHX counter,Shiga inhibitor,Pf growth 96h
Fc1cccc(/C=N/Nc2ncnc3nc[nH]c23)c1,?,83*,71*,?
COc1ccc(CCNC(=O)CSc2nnc(Cc3cccn3C)n2C)cc1OC,-1%,7,15,?
CCOC(=O)/C(C#N)=N/Nc1ccc(S(=O)(=O)N2CCc3ccccc32)cc1,13µM*,-4,-13,12µM*
COc1ccccc1CNC(=O)CN1C(=O)COc2ccc(S(=O)(=O)N3CCCCC3)cc21,?,11,2,-9%
Cc1ccc(N(Cc2ccccc2)C(=O)CN2C(=O)NC3(CCCC3)C2=O)cc1,?,-1,2,?
COc1ccc(CNC(=O)CN(C(=O)c2snc(C(N)=O)c2N)c2ccccc2F)cc1,-2%,-3,1,-11%
Cn1c(C(=O)Nc2ccc3c(c2)OCCO3)cc2sccc21,130%,36*,47*,0%
CCOC(=O)Oc1ccc2c(=O)c(Oc3cccc(C)c3)coc2c1,37%,21*,24,165%
C#CCOCCOCCOCCNc1nc(N2CCN(C(=O)CCCCCCCCCCNC(=O)Cn3cc(C[C@@H](C)O)nn3)CC2)nc(N2CCN(C(=O)CCCCCCCCCCNC(=O)[C@@H](CCC(=O)O)n3cc(CCCCCN)nn3)CC2)n1,1µM*,nt,nt,?
c1ccc(C[C@H]2CN=C(Nc3ccccc3)N2CCCC2CCCC2)cc1,?,-1,-8,?
Cc1ccc(CN2C3CCCC2CC(NC(=S)NCc2ccccc2)C3)cc1 (stereo not drawn),12µM*,1,-2,0%
COc1ccc(Cn2c(SCc3ccc(C)cc3)nc3cc(OC)c(OC)cc3c2=N)cc1Cl,1.7µM*,-2,-3,2.3µM*
Cc1nc(NC(=O)C2CC2)sc1C(=O)Nc1cccc(Cl)c1,?,1,-3,?
O=C(CSc1ccc2ccccc2n1)c1ccccc1,56%,53*,90*,67%
Cc1ccnc2c1ccc1cccnc12,1.2µM*,nt,nt,0.83µM*
Cc1nnc(Nc2ccc(F)cc2)c2ccccc12,38%,-2,17,?
O=C(c1ccc(Cl)c(Cl)c1)N1CCC(=O)N(C(COCc2ccccc2)Cc2ccccc2)CC1 (stereo not drawn),?,-3,1,12µM*
CC(C)CC(=O)Nc1ccc(S(=O)(=O)NCc2ccco2)cc1,9%,7,40,nt
CC(=O)Nc1sc(C)c(C)c1CN1CCN(Cc2ccccc2)CC1,?,11,10,4.1µM*
CCOC(=O)Cc1ncccc1C(=O)Nc1ccc(Oc2ccccc2)cc1,8.3µM*,5,3,12µM*
CC(OC(=O)c1nccnc1N)C(=O)Nc1ccc(S(=O)(=O)N2CCCC2)cc1 (stereo not drawn),-15%,nt,nt,-7%
O=C(OCn1ncc(Br)c(Br)c1=O)c1ccc(F)cc1,nt,24*,13,?
C=CCCCCCCCCC(=O)NNC1CC(=O)N(c2ccccc2)C1=O (stereo not drawn),53%,0,-9,17%
O=C(Nc1ccccc1Cl)c1ccc(Cl)cc1Cl,36%,54*,54*,?
Cc1cccc(NC(=O)c2cc3ccccc3oc2=O)c1,219%,41*,nt,-25%
SMILES,Pf growth 48h,CHX counter,Shiga inhibitor,Pf growth 96h
Cc1ccc(C)c2sc(NC(=O)c3nc4ccccc4s3)nc12,31%,-5,-14,-2%
Clc1ccc(CSc2nnc3ccccn23)c(Cl)c1,37%,60*,40*,47%
COc1ccc2c(CC(=O)NC(Cc3ccc(Cl)cc3)C(=O)O)cc(=O)oc2c1C (stereo not drawn),?,-1,2,?
COC(=O)C1=C(C)NC(C)=C(C(=O)OC(C)C)[C@H]1c1cccc2nonc12,4.5µM*,nt,nt,2.6µM*
COc1ccc(Cc2nnc(SCC(=O)N(C)CC(=O)Nc3ccc(C)cc3)o2)cc1,2%,nt,nt,-5%
COCCCNC(=O)c1ccc2c(=O)n(CC3CCCO3)c(=S)[nH]c2c1 (stereo not drawn),3%,1,-21,1%
Cn1c(=O)nc2n(Cc3ccccc3)c3cccc(Cl)c3cc-2c1=O,9%,10,-5,?
COc1ccc(NC(=S)NNC(=S)Nc2cccc(C(F)(F)F)c2)cc1,?,4,16,?
COc1ccc(C(=O)N/C(=C/c2ccccc2F)C(=O)NCCN2CCOCC2)cc1OC,-9%,-4,-8,?
Cc1cc(OCC(=O)NCCCn2ccnc2)c2c(C)c(C)c(=O)oc2c1,4%,9,32,-23%

# High-throughput results: PubChem, National Center for Advancing Translational Sciences (NCATS)
